Results taken from paper PMC7826789 (International Journal of Molecular Sciences, 2021).

These molecules were tested on RPS6KA6.
For `Nc1nc(-c2cccc(Cl)c2)c(-c2ccc3ncccc3n2)s1` [GW780159X], the Kinases covered was “RPS6KA6”.
For `C[C@@H]1CCNC(=O)c2cc3ccc(C(=O)Nc4nc5ccccc5n4CCCN(C)C)cc3n21` [BI00645435], the Kinases covered was “RPS6KA6”.
`Fc1ccc(-c2nn3ccccc3c2-c2ccncc2)cc1` [GW434756X] was tested, and the Kinases covered was “RPS6KA6”.
For `Nc1nc(-c2ccccc2F)c(-c2ccnc3ccccc23)s1` [GW560459], the Kinases covered was “RPS6KA6”.

Each molecule was assayed on STK17A.
`CNc1nc(-c2ccc3c(N)n[nH]c3c2)cc(N2C[C@@H](C(=O)Nc3ccccc3)CC[C@H]2C)n1` [GSK2298859] was tested, and the Kinases covered was “STK17A”.
`C[C@@H]1CCNC(=O)c2cc3ccc(C(=O)Nc4nc5ccccc5n4CCCN(C)C)cc3n21` [BI00645435] was tested, and the Kinases covered was “STK17A”.
In the case of `CC(C)c1cc(-c2ccc3c(N)n[nH]c3c2)nc(N)n1` [GSK2250882], the Kinases covered is reported as “STK17A”.
`C[C@H]1CC[C@@H](C(=O)Nc2ccccc2)CN1c1cc(-c2ccc3c(N)n[nH]c3c2)nc(N)n1` [GSK2283293] was tested, and the Kinases covered was “STK17A”.
